Most compounds without a hit are left out; they make up all but 3.3% or so of the library.
NOD2 RIPK2 PPI – inhibitors of human NOD2-RIPK2 interaction | O43353 | inhibition, % at 4.98 µM | CHO BLA complementation NOD2-RIPK2, CCF4 ratio | AID 624267 | hit rate 0.38% among 360,000; in the data active = inhibition above about 21%;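 note: 0% = vehicle only and 100% = reference blocker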
TLR4-MyD88 BLA – blocks binding of human TLR4 to MyD88; inhibition, % at 8.4 µM; AID 861; HeLa CL3-4 TLR4/MyD88 BLA complementation, FRET ratio; hit rate 0.18% among 200,000; in the data active = inhibition above about 25%;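 note: 0% = vehicle and 100% = reference inhibitor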
ABHD5-PLIN5 inh – blocks binding of human ABHD5 to perilipin-5. Split G. princeps luciferase complementation, luminescence, 4 h. inhibition, % at 4 µM. hit rate 0.78% among 360,000;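 active = inhibition above the mean inhibition across every tested compound plus 3 SD, cut at about 22% in these data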;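 note: 0% = DMSO only wells and the 100% control is not disclosed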
rCAG binder – binds r(CAG) RNA repeats; hit rate 1.3% among 370,000; AID 651821; r(CAG) RNA repeat, TO-PRO-1 dye displacement fluorescence; inhibition, % at 3 µM;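 active = inhibition above the plate cutoff, the mean of all test compounds on that plate plus 3 SD, cut at about 35% in these data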;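 note: 0% = DMSO alone and 100% = 100 µM mitoxantrone as full dye displacement; higher means more dye released from RNA so lower well fluorescence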
TLR9-MyD88 block – TLR9-MyD88 interaction inhibition | Q9NR96+Q99836 | CHO BLA complementation TLR9-MyD88, CCF4 FRET ratio | inhibition, % at 4.98 µM | hit rate 0.21% among 340,000;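 active = inhibition above the mean over all tested compounds plus 3 SD, cut at about 21% in these data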;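 note: 0% = DMSO only wells and 100% = clavulanate BLA inhibitor control wells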
PRMT1 FP inh – PRMT1 (human) inhibition, primary screen | recombinant PRMT1, activity-based probe fluorescence polarization | inhibition, % at 2.79 µM | hit rate 1.3% among 370,000 | AID 652257;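 active = inhibition above about 21% made by adding two undisclosed values, limit read from the data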
rCAG bind conf – r(CAG) RNA repeat binding, confirmation | shares compounds with rCAG binder | TO-PRO-1 dye displacement fluorescence | inhibition, % at 3 µM | hit rate 70% among 4,300;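 active = inhibition above a per-plate cutoff, the mean inhibition of sample wells plus 3 SD, cut at about 35% in these data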;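 note: loss of TO-PRO-1 fluorescence as compound displaces dye from 1x1 AA loop RNA; 0% = DMSO only wells and 100% = 100 µM mitoxantrone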
dCAG dye counter – counter-screen for rCAG RNA binders: DNA CAG dye complex inhibitors; inhibition, % at 3 µM; d(CAG) DNA oligo TO-PRO-1 dye displacement, fluorescence; AID 652068; shares compounds with rCAG binder; hit rate 94% among 4,300;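 active = inhibition above its plate's cutoff, the mean test-well inhibition plus 3 SD, cut at about 4.8% in these data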;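 note: 0% = DNA dye mix with DMSO and 100% = 100 µM mitoxantrone; hits displace the dye from DNA and so lower well fluorescence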
dCAG dye DR – counter-screen for rCAG binders: inhibitors of DNA CAG TO-PRO-1 complex. shares compounds with rCAG binder. DNA CAG/GTC duplex TO-PRO-1 dye displacement fluorescence. IC50, µM. hit rate 20% among 250; in the data active = IC50 below about 10 µM
* marks the source's active call; other numbers are inactive results; i = inactive; / = not tested or not shown.

SMILES | NOD2 RIPK2 PPI | TLR4-MyD88 BLA | ABHD5-PLIN5 inh | rCAG binder | TLR9-MyD88 block | PRMT1 FP inh | rCAG bind conf | dCAG dye counter | others
Cc1noc(NS(=O)(=O)c2ccc(NC(=O)c3cc(S(=O)(=O)N(C)c4ccccc4)ccc3Cl)cc2)c1C | -7 | / | -9 | 77* | 1 | -2 | 76* | 41*
CCC1=CC(c2ccccc2)n2ncnc2N1 (centres undefined) | 6 | / | -4 | -1 | -16 | -1 | / | /
Cc1ccc(S(=O)(=O)Nc2cc(-c3ccccc3)nn2C)cc1Cl | 2 | / | -7 | 57* | / | -4 | 38* | 9.9*
O=C(C[n+]1cccc(CNC(=O)c2ccc(OC(F)F)cc2)c1)Nc1ccc(F)cc1 | 2 | -6 | 11 | 12 | 7 | 4 | / | /
COc1ccccc1OCCCOc1cccc(/C=C2\SC(=O)NC2=O)c1 | -6 | / | 8 | 78* | -1 | 2 | 83* | 51*
COc1cc(C2C(C#N)=C(N)N(c3ccc(F)cc3)C3=C2S(=O)(=O)CC3)ccc1O (centres undefined) | 2 | 12 | 1 | 38* | -1 | 25* | 15 | 9.0*
O=C(O)CCCn1c(O)c(C=C2N=c3ccccc3=N2)sc1=S | -18 | / | 0 | 45* | -7 | 17 | 29 | 6.7*
Cc1ccc(O)c(N=CC2=C(O)c3ccccc3C2=O)c1 | 1 | -13 | -15 | 51* | -14 | 4 | 42* | 18*
CC(=O)Oc1cccc(C(=O)Nc2cccc(C(=O)Nc3ccccc3C(=O)O)c2)c1 | -2 | / | -2 | 56* | -7 | 0 | 37* | 8.4*
Cc1ccc(-c2csc(NC(=O)CSc3nnc4c(n3)[nH]c3ccccc34)n2)cc1 | -3 | -4 | 1 | 35* | 4 | -1 | 29 | 18*
O=C(O)Cc1c[nH]c2cccc(O)c12 | -11 | 9 | 10 | 46* | -1 | 32* | 29 | 13*
CC1CCC(=O)N(CCC#N)CC1 (centres undefined) | -2 | / | 1 | -1 | -7 | -4 | / | /
O=C(O)c1cc(NC(=O)c2ccc3c(c2)C(=O)N(Cc2cccnc2)C3=O)cc(C(=O)O)c1 | -2 | / | -4 | 0 | -3 | 2 | / | /
Cc1ccc(-c2cc(C(=O)Nc3ccc(S(=O)(=O)Nc4onc(C)c4C)cc3)[nH]n2)c(O)c1 | 0 | / | 4 | 84* | -6 | 2 | 78* | 44*
CC1(C)C(=O)Nc2ccccc2N1C(=O)COC(=O)c1cccnc1Cl | -7 | / | -3 | 4 | 2 | -5 | / | /
COc1ccc(-n2c(=O)cc(N3CCOCC3)[nH]c2=O)cc1 | 8 | -5 | 6 | 0 | 2 | 3 | / | /
CN(C)c1cccc(-c2ccnc(N3CCC(C(N)=O)CC3)n2)c1 | / | / | / | / | / | -3 | / | /
CCOc1cc(/C=N/Nc2cccc(C(=O)O)c2)ccc1OC(=O)c1ccccc1 | -1 | -15 | -7 | 36* | 2 | 5 | 82* | 51*
O=C1ON=C(c2ccccc2)/C1=C\c1ccco1 | -12 | / | 3 | 26 | -6 | 17 | / | /
COc1cccc(-c2coc3c(C)c4oc(=O)c(CC(=O)O)c(C)c4cc23)c1 | 5 | / | -1 | 11 | -7 | 1 | / | /
COc1cccc(OC)c1C(=O)NC(=S)Nc1ccc(S(=O)(=O)Nc2nccs2)cc1 | -4 | 7 | 7 | 59* | 7 | -1 | 40* | 16*
CCOC(=O)c1c(-c2ccccc2Cl)csc1NC(=O)CSc1nc(C)cc(=O)[nH]1 | 3 | -11 | 5 | 38* | 8 | 1 | 45* | 15*
COC(=O)c1ccc(N2NC(=O)/C(=C/c3ccc(OC)c(OC)c3)C2=O)cc1 | -4 | / | 0 | 26 | 2 | 6 | / | /
CCOC(=O)C1=C(C)NC(SCc2cc(=O)[nH][nH]2)=C(C#N)C1c1cccs1 (centres undefined) | -15 | 7 | -6 | 59* | 6 | 7 | 39* | 17*
COC1=Nc2ccccc2/C=C\c2ccccc21 | 1 | / | -3 | 0 | -10 | -2 | / | /
SMILES | NOD2 RIPK2 PPI | TLR4-MyD88 BLA | ABHD5-PLIN5 inh | rCAG binder | TLR9-MyD88 block | PRMT1 FP inh | rCAG bind conf | dCAG dye counter | others
Cn1cnc(C(=O)NCc2ccc(CNC(=O)OC(C)(C)C)cc2)c1C(=O)NCc1ccc(CNC(=O)OC(C)(C)C)cc1 | 5 | / | -11 | 2 | 3 | 1 | / | /
NC(=O)C1(N2CCCCC2)CCN(C2CC(=O)N(Cc3cccs3)C2=O)CC1 (centres undefined) | 4 | 2 | 2 | 2 | 0 | 20 | / | /
O=C(NCc1ccccc1)c1c[nH]c2ccc(S(=O)(=O)Nc3ccc4c(c3)OCCO4)cc2c1=O | -1 | -4 | 2 | 37* | -14 | 1 | 33 | 12*
Cc1ccc(-c2nc3ccccc3s2)cc1NC(=S)NC(=O)/C=C/c1ccco1 | -21 | 0 | 3 | 13 | 6 | 6 | / | /
CCOC(=O)C1=CCC(c2cc3ccccc3[nH]2)NC1 (centres undefined) | -7 | / | 4 | 5 | / | 2 | / | /
Cc1ccc(N2CC(C(=O)Nc3ccc(S(=O)(=O)Nc4nccs4)cc3)CC2=O)cc1C (centres undefined) | -6 | / | 0 | 48* | 0 | 2 | 64* | 19*
O=C(NC(=S)Nc1ccc(S(=O)(=O)Nc2nccs2)cc1)c1ccc(Br)o1 | -1 | -5 | 0 | 47* | 5 | -1 | 33 | 12*
CC(=O)Nc1ccc(N=Nc2ccccc2)cc1[N+](=O)[O-] | -6 | / | 3 | 3 | / | -3 | / | /
CC(C)(Sc1ccc(CCN(CCCCC2CCCCC2)C(=O)NC2CCCCC2)cc1)C(=O)O | 2 | / | -6 | 49* | -3 | 2 | 55* | 17* | dCAG dye DR=>30
Cc1c(C(=O)O)oc2ccc(S(=O)(=O)N(CC(C)C)CC(C)C)cc12 | -10 | 14 | -4 | 46* | 6 | -5 | 25 | 3
CN1CCC(=NNc2ccc(S(=O)(=O)N3CCOCC3)cc2[N+](=O)[O-])CC1 | -5 | -5 | 6 | 7 | 2 | 2 | / | /
COc1ccc(/C=C2\SC(=O)N(CCC(=O)Nc3ccc(S(=O)(=O)Nc4nccs4)cc3)C2=O)cc1 | -7 | 1 | 2 | 80* | -4 | 2 | 79* | 45*
CC(C)=NOc1nc(NC(=O)NS(=O)(=O)c2ccccc2Cl)nc(N(C)C)n1 | 9 | / | 2 | -4 | -3 | -3 | / | /
O=C(O)/C=C\C(=O)Nc1cc(O)ccc1[N+](=O)[O-] | -14 | / | 2 | 10 | -2 | 1 | / | /
Cc1ccc(O)c(Cc2cc(C)cc(Cc3cc(C)ccc3O)c2O)c1 | 6 | / | -15 | 40* | 10 | 3 | 39* | 11*
